Test results as given in PubChem BioAssay (Tox21).
Records with an inconclusive call do not appear. Unmarked numbers belong to inactive results. Activity calls are given as the source filed them. Calls follow the shape of the full dose curve.

Test: qHTS assay to identify small molecule agonists or antagonists of the thyroid stimulating hormone receptor (TSHR) signaling pathway - wild type cell line counter screen (AID 1259384)
Settings: HEK293 wild type, cAMP HTRF counter-screen, hits give high values; series mostly up to 92.4 µM; cAMP activity change: at the top concentration
Description: U.S. Tox21 Program National Center for Advancing Translational Sciences [NCATS] NIH Chemical Genomics Center [NCGC] U.S. Environmental Protection Agency [EPA] National Institutes of Environmental Health Sciences [NIEHS] National Toxicology Program [NTP] U.S. Food and Drug Administration [FDA] Tox21 Assay Overview: TSHR is the receptor for thyrotropin (thyroid stimulating hormone or TSH), a member of the glycoprotein hormone family. TSH is released by the anterior pituitary gland and is the main regulator of thyroid gland growth and development. Upon binding circulating thyrotropin, a G-protein signal cascade activates adenylyl cyclase and […] cAMP concentration is increased. cAMP is a key second messenger involved extensively in cellular signal transduction pathways associated with the majority of G-protein coupled receptors (GPCRs). The activation of these GPCRs by neurotransmitters, lipids, nucleotides, peptides and hormones results in the activation or the inhibition of plasma membrane-bound adenylate cyclase through heterotrimeric G-proteins. A cell-based TSHR-Hek293 assay can be used to identify TSHR agonists. To eliminate the false positive compounds identified from screening a cell-based TSHR-Hek293 cell line, cAMP assay in a wild type Hek293 cells was used as a counter screening.
Tox21 Assay Protocol Summary: Hek293 cells (wild type) were dispensed at 800 cells/4 uL/well in 1536-well white plates using a Multidrop dispenser. After the assay plates were incubated at a 37 C/5% CO2 incubator for 18 hrs, 23 nL of compounds dissolved in DMSO, positive controls or DMSO only was transferred to the assay plate by a pin tool, followed by 1 ul medium containing Ro20-1724. After 30 min of incubation at room temperature, 2.5 ul/well of cAMP-d2 and 2.5 ul/well of anti-cAMP-cryptate were added respectively into the assay plates using a Flying Reagent Dispenser. The plates were incubated at room temperature for 1 hr. The fluorescence intensity in the plates was measured using an Envision plate reader. Each test compound was measured at 15 concentrations and in triplicates.
% is scaled to controls: 0 for no effect and ±100 for the full control effect.

**Q.** With C[C@]12CC[C@H]3[C@@H](CC[C@@]45O[C@@H]4C(O)=C(C#N)C[C@]35C)[C@@H]1CC[C@@H]2O as the molecule, how does the outcome read?
**A.** Its outcome is “inactive”.

**Q.** With Cc1cc(-c2cc(C)c(N)c(C)c2)cc(C)c1N as the molecule, how does the “cAMP activity change” value read?
**A.** The value was -3.49%.

**Q.** For Nc1ccccc1C(=O)O, which outcome is on record?
**A.** Its outcome is “inactive”.

**Q.** For O=NN1CCCCCCC1, which outcome is on record?
**A.** Its outcome is “inactive”.

**Q.** With CCCCOC(=O)c1ccccc1C(=O)OCCCC as the molecule, how does the outcome read?
**A.** The outcome was “inactive”.

**Q.** With CCCCN(CCCC)SN(C)C(=O)Oc1cccc2c1OC(C)(C)C2 as the molecule, how does the outcome read?
**A.** Its outcome is “inactive”.

**Q.** With CC(=O)C=C(C)C as the molecule, how does the outcome read?
**A.** The outcome was “inactive”.

**Q.** Which outcome does the source give for c1ccc(OP(Oc2ccccc2)Oc2ccccc2)cc1 here?
**A.** The outcome was “inactive”.

**Q.** With COC(=O)c1ccccc1N as the molecule, how does the outcome read?
**A.** The outcome was “inactive”.

**Q.** For [O-][Cl+2]([O-])O, which outcome is on record?
**A.** Its outcome is “inactive”.

**Q.** Which outcome does the source give for CC(C)(Cl)Cl here?
**A.** The outcome was “inactive”.

**Q.** With CCC12COCN1COC2 as the molecule, how does the outcome read?
**A.** The outcome was “inactive”.

**Q.** Which outcome does the source give for O=c1[nH]c2ccccc2c(=O)o1 here?
**A.** Its outcome is “inactive”.

**Q.** With CC(C)OC(=O)Nc1cccc(Cl)c1 as the molecule, how does the outcome read?
**A.** The outcome was “inactive”.

**Q.** Which outcome does the source give for CCC[N+](=O)[O-] here?
**A.** Its outcome is “inactive”.

**Q.** With C1CC2OC2CC1C1CO1 (stereo not given) as the molecule, how does the outcome read?
**A.** The outcome was “inactive”.

**Q.** With BrCCBr as the molecule, how does the outcome read?
**A.** Its outcome is “inactive”.

**Q.** For Clc1ccc(Cl)cc1, which outcome is on record?
**A.** The outcome was “inactive”.

**Q.** For COc1ccc2c3c1O[C@H]1[C@@H](O)C=C[C@H]4[C@@H](C2)N(C)CC[C@@]341, which outcome is on record?
**A.** Its outcome is “inactive”.

**Q.** For Cc1ccc(N)cc1Cl, which outcome is on record?
**A.** Its outcome is “inactive”.

**Q.** Which outcome does the source give for CCc1cccc(C)c1N(C(=O)CCl)C(C)COC (stereo not given) here?
**A.** The outcome was “inactive”.

**Q.** With c1ccc(-c2ccccc2)cc1 as the molecule, how does the outcome read?
**A.** Its outcome is “inactive”.

**Q.** With COC(=O)NS(=O)(=O)c1ccc(N)cc1 as the molecule, how does the outcome read?
**A.** Its outcome is “inactive”.

**Q.** Which outcome does the source give for COC(=O)NC(=S)Nc1ccccc1NC(=S)NC(=O)OC here?
**A.** Its outcome is “inactive”.

**Q.** With CC(Br)C(=O)O (stereo not given) as the molecule, how does the outcome read?
**A.** Its outcome is “inactive”.

**Q.** With CCC[CH2][Sn]([Cl])([Cl])[Cl] as the molecule, how does the outcome read?
**A.** The outcome was “inactive”.

**Q.** Which outcome does the source give for COP(N)(=O)SC (stereo not given) here?
**A.** Its outcome is “inactive”.

**Q.** With CN=C=S as the molecule, how does the outcome read?
**A.** Its outcome is “inactive”.

**Q.** For CC(C)=C[C@@H]1[C@@H](C(=O)OCc2coc(Cc3ccccc3)c2)C1(C)C, which outcome is on record?
**A.** Its outcome is “inactive”.

**Q.** For CN1C(=O)CN=C(c2ccccc2)c2cc(Cl)ccc21, which outcome is on record?
**A.** Its outcome is “inactive”.

**Q.** Which outcome does the source give for Cn1cc(-c2ccccc2)c(=O)c(-c2cccc(C(F)(F)F)c2)c1 here?
**A.** The outcome was “inactive”.

**Q.** With CCCCCOC(=O)c1ccccc1C(=O)OCCCCC as the molecule, how does the outcome read?
**A.** The outcome was “inactive”.

**Q.** Which outcome does the source give for CC(C)C1(C)N=C(c2nc3ccccc3cc2C(=O)O)NC1=O (stereo not given) here?
**A.** Its outcome is “inactive”.

**Q.** For O=c1ccc(=O)[nH][nH]1, which “cAMP activity change” value is on record?
**A.** Its value is -4.28%.

**Q.** With CCOP(=S)(OCC)Oc1cnc2ccccc2n1 as the molecule, how does the outcome read?
**A.** Its outcome is “inactive”.

**Q.** For CCCC1COC(Cn2cncn2)(c2ccc(Cl)cc2Cl)O1 (stereo not given), which outcome is on record?
**A.** The outcome was “inactive”.

**Q.** For CC(C)(C)OOC(C)(C)C, which outcome is on record?
**A.** The outcome was “inactive”.

**Q.** With O=Cc1cccc(Oc2ccccc2)c1 as the molecule, how does the outcome read?
**A.** The outcome was “inactive”.

**Q.** Which outcome does the source give for Nc1ccc(Oc2ccc(N)cc2)cc1 here?
**A.** Its outcome is “inactive”.

**Q.** With O=c1n(Cl)c(=O)n(Cl)c(=O)n1Cl as the molecule, how does the outcome read?
**A.** The outcome was “inactive”.
